Data from PubChem BioAssay (Tox21).
Inconclusive results are not listed. The source made the active and inactive calls. Unless noted, the call rests on the fitted dose curve; in most records, active means well fitted curve in the direction sought with a large enough effect in the repeat runs; inconclusive means weak or mixed curves; inactive means no such curve, though single readings can be large; an effect the other way counts as inactive or inconclusive.

Assays:
[1] = biological target: Estrogen receptor (Homo sapiens) (UniProt P03372); assay: qHTS assay to identify small molecule antagonists of the estrogen receptor alpha (ER-alpha) signaling pathway (AID 743069; active means well fitted curve in the direction sought with a large enough effect in the signal ratio in the repeat runs, not every such curve was filed as active; the % refers to the signal ratio)
Sequence of Estrogen receptor (Homo sapiens) (P03372 whole entry, looked up): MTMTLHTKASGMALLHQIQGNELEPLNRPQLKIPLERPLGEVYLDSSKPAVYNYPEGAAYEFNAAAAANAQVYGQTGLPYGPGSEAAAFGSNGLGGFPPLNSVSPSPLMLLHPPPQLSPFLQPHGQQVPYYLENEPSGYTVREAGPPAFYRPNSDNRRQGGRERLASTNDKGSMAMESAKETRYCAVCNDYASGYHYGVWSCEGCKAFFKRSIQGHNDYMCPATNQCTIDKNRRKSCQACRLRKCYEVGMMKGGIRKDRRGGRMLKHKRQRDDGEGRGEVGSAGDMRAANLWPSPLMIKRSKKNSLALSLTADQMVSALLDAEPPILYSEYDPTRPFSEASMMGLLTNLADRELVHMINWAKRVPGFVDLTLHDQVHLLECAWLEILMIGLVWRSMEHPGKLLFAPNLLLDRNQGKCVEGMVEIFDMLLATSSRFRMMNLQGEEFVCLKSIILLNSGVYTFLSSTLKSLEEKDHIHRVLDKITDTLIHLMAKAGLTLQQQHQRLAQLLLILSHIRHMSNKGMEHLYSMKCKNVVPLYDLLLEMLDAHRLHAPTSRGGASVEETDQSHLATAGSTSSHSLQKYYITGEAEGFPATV
Method in brief: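 HEK293 ER-alpha-UAS-bla GripTite cells, held overnight in 2% charcoal-stripped FBS, 5,000 cells/well, preincubated 4 h, then compound plus 17beta-estradiol for 18 h at 37C. Beta-lactamase read by LiveBLAzer B/G FRET substrate, 2 h at room temperature.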

[2] = qHTS assay to identify small molecule antagonists of the estrogen receptor alpha (ER-alpha) signaling pathway - cell viability counter screen (AID 743074; calls by dose curve;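 further: HEK293 cells carrying ER-alpha-UAS-bla reporter stimulated with 17beta-estradiol; nearly all actives have a fitted effect of over 45% in size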)
[3] = biological target: Estrogen receptor (Homo sapiens) (UniProt P03372); assay: qHTS assay to identify small molecule agonists of the estrogen receptor alpha (ER-alpha) signaling pathway (AID 743075; calls by dose curve)
[4] = biological target: Estrogen receptor (Homo sapiens) (UniProt P03372); assay: qHTS assay to identify small molecule agonists of the estrogen receptor alpha (ER-alpha) signaling pathway using the BG1 cell line (AID 743079); details: BG1Luc4E2 cells, ERE-luciferase agonist, 22 h; activation: at 70.3 µM (top of the series) unless noted; further: nearly all actives have a fitted effect of over 20% in size
[5] = qHTS assay to identify small molecule antagonists of the estrogen receptor alpha (ER-alpha) signaling pathway using the BG1 cell line (AID 743080; calls by dose curve;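 further: BG1 cells stimulated with 17beta-estradiol alongside compound; nearly all actives have a fitted effect of over 25% in size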)
Method in brief: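 Readout is ONE-Glo luminescence, taken 30 min at room temperature after reagent addition, preceded by a CellTiter-Fluor viability read; BG1-Luc-4E2 cells had received compound and 17beta-estradiol for 21.5 h at 37 C.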

[6] = qHTS assay to identify small molecule antagonists of the estrogen receptor alpha (ER-alpha) signaling pathway using the BG1 cell line - cell viability counter screen (AID 743081);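 further: compound given together with 17beta-estradiol as the ER stimulus; nearly all actives have a fitted effect of over 45% in size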
Aromatase (Homo sapiens) = Aromatase (Homo sapiens) (UniProt P11511); assay: qHTS assay to identify aromatase inhibitors (AID 743083); further: nearly all actives have a fitted effect of over 55% in size
Sequence of Aromatase (Homo sapiens) (P11511 whole entry, looked up): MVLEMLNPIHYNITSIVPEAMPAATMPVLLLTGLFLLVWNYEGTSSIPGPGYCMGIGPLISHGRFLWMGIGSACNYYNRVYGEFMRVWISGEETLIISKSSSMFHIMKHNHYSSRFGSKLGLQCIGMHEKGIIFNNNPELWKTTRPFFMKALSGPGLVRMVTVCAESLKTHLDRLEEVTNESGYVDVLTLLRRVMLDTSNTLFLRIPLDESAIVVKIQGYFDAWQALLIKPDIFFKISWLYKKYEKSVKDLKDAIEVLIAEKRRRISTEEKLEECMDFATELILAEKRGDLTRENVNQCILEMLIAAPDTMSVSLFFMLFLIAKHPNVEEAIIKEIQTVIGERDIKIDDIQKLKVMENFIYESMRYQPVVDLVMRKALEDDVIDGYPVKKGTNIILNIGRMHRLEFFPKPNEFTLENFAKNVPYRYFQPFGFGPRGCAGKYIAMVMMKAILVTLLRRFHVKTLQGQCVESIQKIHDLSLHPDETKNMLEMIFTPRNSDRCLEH

[7] = qHTS assay to identify small molecule antagonists of the thyroid receptor (TR) signaling pathway - cell viability counter screen (AID 743064); further: nearly all actives have a fitted effect of over 50% in size
Method in brief: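 GH3.TRE-Luc cells, 4 h pre-plating; cpd + T3 1 nM final; 37 °C 23.5 h; CellTiter-Fluor 30 min; fluorescence read.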

[8] = qHTS assay to identify small molecule antagonists of the thyroid receptor (TR) signaling pathway (AID 743065); further: nearly all actives have a fitted effect of over 55% in size
Method in brief: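 GH3.TRE-Luc rat pituitary cells (two TREs driving luciferase) were dosed with compound, then stimulated with 1 nM T3 (final) for 23.5 h at 37 C. ONE-Glo luminescence was the read-out, with CellTiter-Fluor fluorescence as the cytotoxicity counter-screen.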

[9] = test system: thyroid hormone receptor (rat, GH3 cells); assay: qHTS assay to identify small molecule agonists of the thyroid receptor (TR) signaling pathway (AID 743066; calls by dose curve)

Measured: Potency

Cc1nnc(NS(=O)(=O)c2ccc(N)cc2)s1
not listed: [7] | [8] | [9]
inactive: all other assays above

CC(=O)OCc1ccc2c(c1)OCO2
inactive: [7] | [8] | [9] | [2] | [6] | Aromatase (Homo sapiens)

COC(=O)OC
inactive: [7] | [8] | [9] | [2] | [6] | Aromatase (Homo sapiens)

Cc1ncc(CO)c(CO)c1O
inactive: [7] | [2] | [6] | Aromatase (Homo sapiens)
